# Shown are actives, neighbours in structure and some others; about 4.7% of the full set was active somewhere.
# SKKanGAS inh – blocks kanamycin growth of S. pyogenes SKKanGAS strain | BacTiter-Glo, 6 h | inhibition, % at 7.5 µM | actives 1.3% (n = 300,000) | AID 1662;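 active = mean replicate score, as percent of positive control median, at least 50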;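 also: strain carries kanamycin resistance gene driven by streptokinase promoter and grows in 40 µg/ml kanamycin; loss of luminescence reflects streptokinase promoter inhibition or plain growth inhibition; 0% = median of DMSO wells and 100% = positive control at its reference dose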
# tim10-1 inh – growth inhibitors of tim10-1 mutant yeast; actives 2.2% (n = 330,000); inhibition, % at 20 µM; S. cerevisiae tim10-1 ts strain growth, BacTiter-Glo, 24 h;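 active = inhibition of at least 40%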;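 also: mutant grown at 25 °C; 0% = DMSO wells with yeast and 100% = wells holding no yeast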
# TIM10 inh – growth inhibitors of TIM10 yeast strain; S. cerevisiae TIM10 strain growth, BacTiter-Glo luminescence, 24 h; inhibition, % at 10 µM; actives 1.4% (n = 330,000); AID 463195;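 active = inhibition of 40% or more at the single tested concentration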;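 also: wild-type TIM10 isogenic control strain grown at permissive 25 °C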
# PfHsp90 set2 – growth inhibition of yeast expressing Plasmodium Hsp90; S. cerevisiae expressing PfHsp90, BacTiter-Glo ATP, 48 h; yeast lacking PDR1 and PDR3 efflux regulators; inhibition, % at 9.4 µM; actives 0.32% (n = 310,000); AID 504621;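 active = every replicate shows inhibition above about 80%, whatever the replicate mean, limit read from the data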;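 also: 0% = DMSO neutral controls and 100% = 20 µM radicicol positive controls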
# ATG4B inh – blocks human ATG4B protease cleavage of LC3 substrate; Q9Y4P1; ATG4B cleavage of LC3-PLA2, NBD-HPC fluorescence, 1 h; inhibition, % at 8.33 µM; actives 0.51% (n = 340,000); in the data active = inhibition above about 40%
# Target sequence (Q9Y4P1 whole entry, looked up): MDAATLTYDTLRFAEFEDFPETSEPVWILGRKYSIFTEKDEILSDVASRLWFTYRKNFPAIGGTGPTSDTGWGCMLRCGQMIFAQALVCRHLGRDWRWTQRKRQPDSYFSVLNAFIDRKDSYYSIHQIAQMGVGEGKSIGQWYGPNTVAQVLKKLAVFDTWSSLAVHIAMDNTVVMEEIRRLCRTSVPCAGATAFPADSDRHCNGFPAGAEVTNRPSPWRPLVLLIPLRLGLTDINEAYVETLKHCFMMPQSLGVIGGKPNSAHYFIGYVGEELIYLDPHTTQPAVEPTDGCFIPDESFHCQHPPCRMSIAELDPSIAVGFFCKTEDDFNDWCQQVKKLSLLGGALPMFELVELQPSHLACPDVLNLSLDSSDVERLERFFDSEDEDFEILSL
# tim23-1 inh – inhibits growth of tim23-1 mutant yeast; S. cerevisiae tim23-1 growth, BacTiter-Glo luminescence, 24 h; inhibition, % at 20 µM; actives 1.3% (n = 330,000);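 active = growth inhibition of the mutant yeast at or above 50%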;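 also: temperature-sensitive mutant grown at 25 °C; plate controls were DMSO-treated mutant yeast for no effect and medium wells lacking yeast for full effect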
# tim10-1 confirm – confirmation of tim10-1 mutant yeast growth inhibitors; inhibition, % at 20 µM; S. cerevisiae tim10-1 ts strain growth, BacTiter-Glo, 24 h; actives 56% (n = 7,400); shares compounds with tim10-1 inh;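 active = inhibition of yeast growth at or above a set limit in either of two repeat tests at 20 µM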;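 also: tim10-1 mutant grown at permissive 25 °C to find synthetic lethal compounds; 0% = DMSO yeast wells and 100% = medium wells without yeast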
# tim10 confirm – TIM10 yeast growth inhibition, confirmed; shares compounds with TIM10 inh; S. cerevisiae tim10 strain growth, BacTiter-Glo luminescence, 24 h; inhibition, % at 10 µM; actives 63% (n = 4,600); AID 463215;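 active = inhibition of yeast growth at or above a set limit in either of two replicates at 10 µM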;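 also: this counterscreen used the strain with wild-type TIM10; 0% = yeast with DMSO and 100% = medium wells lacking yeast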
# * marks the source's active call; other numbers are inactive results; · = not tested or not shown.
SMILES,SKKanGAS inh,tim10-1 inh,TIM10 inh,PfHsp90 set2,ATG4B inh,tim23-1 inh,tim10-1 confirm,tim10 confirm
Cc1ccc(C)n1CCN1CCN(S(=O)(=O)c2ccc(F)cc2F)CC1,-1,6,2,1,-1,6,·,·
O=C(Cc1ccc([N+](=O)[O-])cc1)c1ccc(O)cc1O,-3,23,7,11,-4,41,·,·
O=C(Nc1nc(-c2cccs2)cs1)c1ccc(Cl)s1,32,1,17,22,-6,41,·,·
O=C(/C=C/c1ccccc1[N+](=O)[O-])c1ccc(F)cc1,-2,47*,43*,3,1,45,44*,26
Cc1ccc(S(=O)(=O)N2CCCC2C(=O)N2CCCCCC2)cc1 (stereo not given),-5,-1,3,12,-2,19,·,·
COc1ccc(/C=N/NC(=O)c2ccc3c(c2)OCCO3)cc1[N+](=O)[O-],-5,-20,-9,-12,-2,-4,·,·
O=C(CC12CC3CC(CC(C3)C1)C2)NCC(=O)OCc1cc(=O)oc2ccc3ccccc3c12,36,41*,44*,-39,-34,9,26,26
O=C1CC(N2CCC(c3nc4ccccc4o3)CC2)C(=O)N1c1cc(Cl)cc(Cl)c1 (stereo not given),14,41*,41*,·,0,33,12,22
CC(C)N1C(=O)CCC1C(=O)N1CCN(c2ccc(F)cc2)CC1 (stereo not given),4,14,2,14,-7,9,·,·
O=C(Nc1ccncc1)c1cc(-c2ccccn2)nc2ccccc12,-8,19,-7,13,-9,-16,·,·
O=C(N/N=C/c1coc2ccccc2c1=O)c1ccccc1,0,1,19,9,28,22,·,·
COc1cc(OC)c(N(C)S(=O)(=O)c2cccc(C(=O)Nc3nc(C)cs3)c2)cc1Cl,·,21,-1,-15,0,29,·,·
Nc1nnnn1/N=C/C(Br)=C/c1ccccc1,0,46*,55*,-5,0,37,48*,53*
COCCNC(=S)N1CCN(C/C=C/c2ccccc2)CC1,-1,-1,6,-29,-3,6,·,·
Cc1ccc(S(=O)(=O)O/N=C2\CCCc3ccccc32)cc1,3,18,11,-10,12,11,·,·
CCCCC(CC)C(=O)Nc1ncc([N+](=O)[O-])s1 (stereo not given),-8,61*,49*,-1,-7,45,62*,24
CC1CCCCN1S(=O)(=O)c1ccc(NC(=O)c2ccco2)cc1 (stereo not given),-1,53*,42*,·,0,25,36*,17
C=CCn1c(O)c(N=NC(=S)Nc2ccccc2F)c2ccccc21,101*,47*,46*,-125,-4,14,44*,29
Cc1c(N2C(=O)/C(=C\C3CC=CCC3)SC2=S)c(=O)n(-c2ccccc2)n1C (stereo not given),-4,46*,42*,·,-2,48,39*,33*
CC(=O)OCCCNc1cc(Sc2nc3ccccc3s2)c2nonc2c1[N+](=O)[O-],91*,91*,85*,-8,-4,44,91*,1
S=C(NCCCc1ccccc1)Nc1ccccc1Cl,-12,49*,52*,17,29,30,38*,41*
Cc1c(Cl)cccc1NC(=S)N=Nc1c(O)n(CN2CCOCC2)c2ccccc12,·,59*,53*,107*,6,40,49*,30*
CCOC(=O)CSCC(=O)N1N=C(c2cccs2)CC1c1ccc(F)cc1 (stereo not given),2,47*,41*,-15,1,42,34*,-11
C#CCn1c(S(=O)(=O)Cc2ccc(OC)cc2)nc(-c2ccccc2)c1-c1ccccc1,8,47*,45*,·,10,48,41*,24
